Rows were chosen to be rich in hits. Some 13% of all compounds tested hit in one or more screens of this group.
Shiga toxin inh: inhibitors of Shiga toxin in Vero cells; Vero cells, Shiga toxin protein synthesis inhibition reporter; inhibition, % at 38.7 µM; actives 9.2% (n = 290,000); in the data active means inhibition mostly above about 28%, no sharp cut-off; inactive means mostly below about 43%; further: 0% is about no effect
MARV entry inh: Marburg virus entry inhibition. AID 540276. Potency, µM (series often up to 37.8 µM), for the others: at the highest dose activity change, negative = inhibition, actives largely listed as inhibitors. Marburg virus pseudotyped entry inhibition, cell reporter. actives 1.8% (n = 300,000); calls by dose curve; tested in HEK293 cells; further: potency means the concentration at half of the fitted maximal effect; on the % scale 0 is the no-effect control and ±100 the full control effect
LASV entry inh: inhibitors of Lassa virus binding or cell entry | Lassa virus pseudotype entry inhibition, cell reporter | Potency, µM (doses to about 37.9 µM), without a hit: at the top dose activity change, negative = inhibition, hits mostly inhibitors | actives 1.2% (n = 300,000) | AID 540256; calls by dose curve; tested in HEK293 cells; further: potency means the concentration at half of the fitted maximal effect; on the % scale 0 is the no-effect control and ±100 the full control effect; nearly all actives have a fitted effect of over 50% in size
CHX counter: affects cycloheximide protein synthesis inhibition readout, counter-screen | cell reporter, cycloheximide protein synthesis inhibition counterscreen | max response, % | actives 12% (n = 300,000); in the data active means max response mostly above about 13%, no sharp cut-off; inactive means mostly below about 14%; further: read at 38.3 µM for the half of the compounds with a filed dose; 0% is about no effect
HCV inhibitor: HCV inhibition | Huh7.5.1 HCVcc-Cre infection, luciferase reporter, 44 h | Potency, µM (titrated, usually from 41.8 µM), for inactives: at the top dose activity change, negative = inhibition, usual class: inhibitors | actives 3.4% (n = 340,000) | AID 651820; active means well fitted inhibition curve with a large enough effect; inconclusive means small, poorly fitted or top-dose-only effect, or another doubt; inactive means no such curve, though single readings can be large or run the other way; further: potency means the concentration at half of the fitted maximal effect; on the % scale 0 is the no-effect control and ±100 the full control effect
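After 44 h co-culture of compound, cells and HCVcc-Cre (~0.5 moi), substrate is added for 15 min at room temperature and luciferase measured over 15 sec. Cells were seeded at 1,000/well and pre-cultured 4 h.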
FMDV inh: blocks foot and mouth disease virus; AID 1159524; FMDV antiviral cell-based qHTS; Potency, µM (highest dose often 57.9 µM), inactives show top-dose activity change, negative = inhibition, most hits filed as inhibitors; actives 1.2% (n = 410,000); calls by dose curve; tested in HEK293T cells; further: read-out not given here; potency means the concentration at half of the fitted maximal effect; on the % scale 0 is the no-effect control and ±100 the full control effect; nearly all actives have a fitted effect of over 45% in size
The depositor's hits bear a star; u = inconclusive; x = not tested or not shown; + = active, no number; ! = a repeat was not active; [ ] = remark or other dose.

SMILES	Shiga toxin inh	MARV entry inh	LASV entry inh	CHX counter	HCV inhibitor	FMDV inh
Cc1ccc(-c2cc(-c3cccc(F)c3)n[nH]2)c(O)c1	75.6*	u	u	31.1*	u	59.9%
C=CCn1c(C)cc(C(=O)CN2NS(=O)(=O)c3ccccc3C2=O)c1C	87.1*	x	x	33.2*	u	5.4%
CC1(C)CSC(=NCCc2ccccc2)N1	53.9*	28.4%[46.1 µM]	u	14.2*	u	0.0%
Cc1ccc2nc(NC(=O)CS(=O)(=O)Cc3ccccc3)sc2c1	23.1	1.3%[46.1 µM]	-10.9%	3.7	6.0%	-0.2%
O=C1c2ccccc2OC2(C=Cc3ccccc3O2)N1Cc1ccccc1 (stereo not given)	-9.5	u	-12.1%	-2.9	u	-15.7%
CCCNC(=O)c1ccc2c(=O)n(Cc3ccco3)c(=S)[nH]c2c1	-16.4	u	-3.0%	5.1	u	-19.1%
O=C(c1cc(C(=O)NCCc2ccccc2)c(=O)n(CCc2ccccc2)c1)c1cc(Cl)ccc1O	-3.7	u	u	-4.6	u	-6.7%
Cc1c(/C=N/NC(=O)C(NC(=O)c2ccc3c(c2)OCO3)C(C)C)c2ccccc2n1C (stereo not given)	10.7	u	u	-3.9	11.2µM*	0.2%
COc1ccc(Cl)cc1NC(=O)c1nc(S(C)(=O)=O)ncc1N(Cc1ccc(C)cc1)Cc1ccco1	x	6.6%[46.1 µM]	14.8%[46.1 µM]	x	x	-7.6%
COc1cccc(C(=O)Nc2ccccc2)c1	63.9*	9.1%	3.0%	35.3*	-7.8%	43.7%
Cc1ccccc1Oc1nc2c(C)cccn2c(=O)c1/C=C(\C#N)C(=O)NC1CCS(=O)(=O)C1 (stereo not given)	8.6	u	12.6µM*	-1.0	-22.1%	20µM*
CC(=O)Nc1ccccc1OCCOc1ccc(Br)cc1	17.2	u	u	4.9	u	0.0%
c1cncc(-c2nc(-c3ccc4c(c3)OCCO4)cs2)c1	128.3*	x	x	63.0*	u	4.2%
O=C(N/N=C1/CC2C=CCC12)c1cccs1 (stereo not given)	80.3*	15.7%[46.1 µM]	u	42.1*	3.2%	10.1%
CCOc1ccc2nc(NC(=O)CS(=O)(=O)c3ccccc3)sc2c1	+	-19.8%	-4.1%	25.8*	-10.6%	12.1%
Nc1cc([N+](=O)[O-])ccc1N1C(=O)CCCC1=O	22.0	x	x	-3.5	-4.7%	-10.5%
OCc1cccc(Cl)c1Cl	10.3	x	x	-5.5	x	x
c1cc(-n2nnc3cnccc32)ccn1	-9.0	x	x	-1.9	8.8%	-7.4%
Cc1c(C(=S)Nc2ccccc2)cnn1-c1ccc([N+](=O)[O-])cc1	-7.5	u	-19.0%	-4.6	u	-28.5%
CC(=O)c1ccc(N(CC(=O)Nc2cc(C)on2)S(=O)(=O)c2ccc(C)cc2)cc1	x	10.4%	u	x	u	16.3%
CCOc1ccc(/C=N/NC(=O)C2CCCC2)c(OCC)c1	-6.3	1.6%[46.1 µM]	-25.1%[46.1 µM]	10.2	-11.0%	15.6%
O=C(Nc1cc(S(=O)(=O)N2CCOCC2)ccc1N1CCCC1)C1CC1	-18.7	16.5%[46.1 µM]	1.5%[46.1 µM]	2.3	-1.2%	-4.7%
COc1ccc(Cc2nc3ccc(C(=O)NCC(C)(C)OC)cc3o2)cc1	96.0*	x	x	34.0*	-2.7%	64.5%
CCOc1ccc(N2C(=O)CC(Sc3nnnn3-c3ccccc3)C2=O)cc1 (stereo not given)	20.7	u	-5.2%	18.0*	5.9%	u
CC1CN(S(=O)(=O)c2cccc(C(=O)OCc3cc(=O)oc4cc(O)ccc34)c2)CC(C)O1 (stereo not given)	3.4	u	u	-1.4	10µM*!	22.4µM*
SMILES	Shiga toxin inh	MARV entry inh	LASV entry inh	CHX counter	HCV inhibitor	FMDV inh
O=c1c2c3c(sc2nc2n1CCCC2)CCCCC3	51.0	u	7.5%	43.8*	u	9.1%
COc1ccc(C(=O)Nc2oc(-c3ccccc3)c(-c3ccccc3)c2C#N)cc1OC	21.0	-0.5%	-22.9%	-1.5	11.2µM*	x
Cc1cc(NC(=O)c2noc3c2CCc2ccccc2-3)no1	7.1	x	x	-1.5	11.3%	42.3%
C1=NN(c2ccccc2)C=NN1c1ccccc1	x	u	-1.7%	x	8.5%	25.3%
O=NN1CCN(c2ccncc2S(=O)(=O)N2CCCCC2)CC1	6.1	6.7%	8.1%	-0.5	38.0%	-9.7%
Cc1nn(-c2ccccc2)c(C)c1/C=N/n1cnnc1	-12.8	1.1%[46.1 µM]	-3.2%	-3.7	13.0%	-5.6%
COc1ccc(C(=O)N/C(=C\c2cn(C)c3ccccc23)C(=O)NCCCN2CCOCC2)cc1OC	-0.9	11.2%[46.1 µM]	4.0%[46.1 µM]	-3.2	22.6%	5.2%
COc1ccccc1N=Nc1c(O)[nH]c2ccc(Br)cc12	28.8	20.5%[46.1 µM]	11.5%[46.1 µM]	2.2	-5.2%	-0.9%
O=C(/C=C/c1cccc(Cl)c1)Nc1ncccn1	54.6*	27.7%	9.1%	15.2	-17.5%	30.8%
CCCN1CCC(=NNc2ccc(C(=O)O)cc2)CC1	40.0*	u	-17.7%	30.5*	-19.6%	u
Cc1cccc(C)c1-n1c(C)cc(/C=N\Nc2ccc([N+](=O)[O-])cn2)c1C	66.7*	-23.6%	u	27.8*	u	-24.6%
COc1ccc(NC(=S)Nc2ccc3nsnc3c2)cc1	61.0	u	19.9%	41.0*	u	27.7%
CCn1c(CCCNC(=O)c2ccco2)nc2ccccc21	-6.0	8.6%[46.1 µM]	x	-4.8	1.4%	-7.6%
O=C(Oc1cccnc1)c1ccccc1[N+](=O)[O-]	-15.3	23.5%	-0.3%	-1.2	2.1%	-8.5%
CC1(C)CC(OC(=O)c2ccco2)CC(C)(C)N1O	-2.7	13.2%	1.1%	-1.5	10.7%	-12.0%
COC(=O)[C@@]1(Cc2ccc(F)cc2)[C@H]2c3cc(C(=O)N(C)C)[nH]c3C[C@H]2CN1C(=O)c1ccccc1	-8.2	-27.7%	u	-0.6	2.7%	-21.5%
O=C1C(c2ccnc3ccccc23)=C(O)c2ccccc21	+	u	2.82µM*	47.0*	-17.6%	-81.8%
CCOC(=O)c1c(S(=O)(=O)NCC(=O)Nc2cc(C)ccn2)c(C)n(C)c1C	42.2	3.4%[46.1 µM]	u	13.4*	6.5%	18.6%
Cc1ccc(C(=O)N/N=C/c2ccc(-c3ccc(Br)cc3[N+](=O)[O-])o2)o1	24.7	-16.0%	-6.7%	17.8*	u	-14.2%
COc1ccc(CNC(=O)Cn2cccc2C(=O)c2ccccc2)cc1	40.3*	x	x	34.1*	8.6%	21.2%
COc1ccccc1CNCC(=O)Nc1cc(S(=O)(=O)N2CCOCC2)ccc1Cl	x	u	u	x	u	25.1µM*
CCOC(=O)Cc1csc(NC(=O)c2ccc3c(c2)OCO3)n1	40.5*	-4.3%	-11.8%	14.9*	-30.8%	-8.7%
Cc1ccc(CNS(=O)(=O)c2cnc(N)nc2)cc1	x	x	-3.7%[46.1 µM]	x	x	4.4%
CCCOc1ccc(C(=O)c2nc3c(n2O)CCCCC3)cc1	-9.1	22.5%	-6.2%	-4.5	-15.3%	-4.8%
CC1CC1c1ccc(/C=C(\C#N)C(=O)Nc2ccc(Cl)cc2)o1 (stereo not given)	113.3*	u	u	63.0*	u	-7.5%
O=C(Nc1ccc2c(c1)OCCO2)c1ccc2nccnc2c1	35.2	u	u	33.4*	-19.9%	x

Screens: PubChem BioAssay, National Center for Advancing Translational Sciences (NCATS)
